Shown are actives, neighbours in structure and some others; about 12% of the full set was active somewhere.
PI5P4Ka inh: qHTS for Inhibitors of phosphatidylinositol 5-phosphate 4-kinase (PI5P4K); Phosphatidylinositol 5-phosphate 4-kinase type-2 alpha (Homo sapiens), P48426; PI5P4Kalpha enzyme, ADP-Glo luminescence, 60 min; hits give low values; max response, %; 330,000 tested, 1.2% active; AID 652105, 2013; active means max response of -50% or lower; inconclusive means between -30% and -50%; inactive means -30% or higher; further: value at the top dose of about 77 µM; on the % scale 0 is the no-effect control and ±100 the full control effect
Target sequence (P48426 whole entry, looked up): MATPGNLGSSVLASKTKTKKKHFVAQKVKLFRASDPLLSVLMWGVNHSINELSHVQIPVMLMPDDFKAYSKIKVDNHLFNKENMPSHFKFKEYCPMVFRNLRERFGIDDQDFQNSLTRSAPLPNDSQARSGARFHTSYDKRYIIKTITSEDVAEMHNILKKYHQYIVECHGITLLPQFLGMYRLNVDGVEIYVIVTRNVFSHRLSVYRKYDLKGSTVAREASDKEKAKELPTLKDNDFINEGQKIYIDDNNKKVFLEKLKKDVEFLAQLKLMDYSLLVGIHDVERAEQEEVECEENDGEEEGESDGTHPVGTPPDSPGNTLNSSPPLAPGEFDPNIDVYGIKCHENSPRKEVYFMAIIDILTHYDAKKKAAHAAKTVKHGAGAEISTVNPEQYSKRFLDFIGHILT
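Single end-point luminescence (ADP-Glo) quantified ADP from PI5P4Kalpha turnover; ATP 5 microM final, 1 h at RT, 0.1% CHAPS and 0.28 mM EGTA in HEPES pH 7.4.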
JMJD2A Tudor inh: qHTS Assay for Inhibitors of JMJD2A-Tudor Domain | AlphaScreen JMJD2A-Tudor / H3K4me3 peptide binding | 390,000 tested, 4.4% active | Potency, µM (titrated, usually from 114 µM), without a hit: at the top dose activity change, negative = inhibition, actives largely listed as inhibitors; further: potency means the concentration at half of the fitted maximal effect; on the % scale 0 is the no-effect control and ±100 the full control effect; nearly all actives have a fitted effect of over 50% in size
HP1b binding inh: HTS for Inhibitors of HP1-beta Chromodomain Interactions with Methylated Histone Tails; Potency, µM (doses to about 114 µM), for the others: at the top dose activity change, negative = inhibition, usual class: inhibitors; AlphaScreen HP1-beta / biotin-H3K9me3 peptide binding; 390,000 tested, 0.56% active; Chromobox protein homolog 1 (Homo sapiens), P83916; further: potency means the concentration at half of the fitted maximal effect; nearly all actives have a fitted effect of over 70% in size
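HP1-beta protein (50 nM final) preincubated 30 min at room temperature with biotinylated H3(1-18)K9me3 peptide (50 nM) in PBS pH 7.4, 0.01% Tween-20, then compound added for 30 min. AlphaScreen streptavidin donor/nickel chelate acceptor beads (10 ug/mL final), 30 min dark, luminescence read.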
PLK1 PBD inh: qHTS for Inhibitors of PLK1-PDB (polo-like kinase 1 - polo-box domain): Primary Screen; Serine/threonine-protein kinase PLK1 (Homo sapiens), P53350; Plk1 PBD binding of FITC phosphopeptide, fluorescence polarization; Potency, µM, without a hit: max response, negative = inhibition, most hits filed as inhibitors; 360,000 tested, 2.8% active; further: potency means the concentration at half of the fitted maximal effect; series mostly up to about 57 µM; on the % scale 0 is the no-effect control and ±100 the full control effect; nearly all actives have a fitted effect of over 65% in size
G9a block: qHTS Assay for Inhibitors of Histone Lysine Methyltransferase G9a. G9a H3K9 monomethylation, AlphaScreen, 2 h. Potency, µM (top dose mostly 102 µM), without a hit: at the highest dose activity, negative = inhibition, usual class: inhibitors. 350,000 tested, 8.8% active. AID 504332, 2011. Histone-lysine N-methyltransferase EHMT2 (Homo sapiens), Q96KQ7; further: potency means the concentration at half of the fitted maximal effect; on the % scale 0 is the no-effect control and ±100 the full control effect; nearly all actives have a fitted effect of over 75% in size
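Readings reflect AlphaScreen signal from monomethyl-H3K9 antibody detection. HMT at 20 nM; substrate b-H3K9 500 nM; cofactor SAM 20 uM; 2 h RT reaction; compounds tested as titrations in qHTS with 15 min preincubation.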
BAZ2B inh: qHTS Assay for Inhibitors of BAZ2B | Bromodomain adjacent to zinc finger domain protein 2B (Homo sapiens), Q9UIF8 | AlphaScreen BAZ2B-H3K14Ac peptide displacement | Potency, µM (top dose mostly 114 µM), for the others: at the highest dose activity change, negative = inhibition, hits mostly inhibitors | 360,000 tested, 4.4% active; further: potency means the concentration at half of the fitted maximal effect; on the % scale 0 is the no-effect control and ±100 the full control effect; nearly all actives have a fitted effect of over 60% in size
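In this displacement format the biotinylated H3(5-23) peptide acetylated at Lys14 serves as ligand at 50 nM, with BAZ2B at 50 nM in PBS pH 7.4 containing 0.01% Tween-20. Donor and acceptor beads are 10 ug/mL final.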
* hit, by the source's call; ? = inconclusive; · = no result shown; [ ] = remark or other dose. Unless noted, the call rests on the fitted dose curve; in most records, active means well fitted curve in the direction sought with a large enough effect; inconclusive means small, poorly fitted or top-dose-only effect, or another doubt; inactive means no such curve, though single readings can be large; an effect the other way counts as inactive or inconclusive.

SMILES	PI5P4Ka inh	JMJD2A Tudor inh	HP1b binding inh	PLK1 PBD inh	G9a block	BAZ2B inh
CC(=O)Nc1cc(-c2cccc(NS(C)(=O)=O)c2)cn2c(-c3ccc(F)c(Cl)c3)cnc12	?	·	·	-8%	·	·
Cc1ccc(NC(=S)NC(=O)c2sc3ccccc3c2Cl)c(C(=O)O)c1	·	·	·	·	45µM*	50µM*
COc1cc(OC)cc(C2=Cc3ccc(OC)cc3C(CC(C)=O)N2c2ccc(-c3cccs3)cc2)c1 (stereo unspecified)	9	·	·	-4%	·	·
CC(OC(=O)c1ccccc1NCCO)C(=O)NCC(=O)Nc1ccc(F)c(F)c1F (stereo unspecified)	3	10%	16%	0%	28µM*	-2%
O=C1C=C(c2ccccc2)OC(c2ccccc2)O1 (stereo unspecified)	4	14%	81%	-3%	?	50µM*
COc1ccc(C)cc1NCc1nnc2n1CCCCC2	·	-15%	17%[57 µM]	·	?	-10%
O=[N+]([O-])c1ccccc1-c1ccc(/C=N/n2cnnc2)o1	·	-29%	-3%	-8%	-1%	-6%
COc1cccc2sc(N(CCCN(C)C)C(=O)COc3ccc(Cl)cc3)nc12	6	-20%	26%	-2%	79µM*	·
COc1ccc(NS(=O)(=O)c2cc(NC(=O)c3ccncc3)ccc2N2CCOCC2)cc1	1	-5%	5%	-23%	16%[59 µM]	-38%
CNS(=O)(=O)c1ccc(NC(=O)c2ccccn2)cc1	0	13µM*	-4%	-11%	11%[59 µM]	7%
Cn1cnc([N+](=O)[O-])c1Oc1ccc2ccccc2c1	3	-24%	23%	?	50µM*	-7%
O=C(COc1ccc(Cl)cc1)OCc1cc(=O)n2nc(-c3cccs3)sc2n1	·	-29%	-5%	·	13%[59 µM]	-24%
NC(=O)c1ccc(NC(=O)CCCc2nc(-c3ccccc3Cl)no2)cc1	·	-4%	19%	-7%	50µM*	-11%
C(=N\Nc1nc2ccccc2s1)/c1cccs1	·	-29%	-3%	3%	-7%[59 µM]	?
COC(=O)c1ccc(CSC2=NC[C@@H]3[C@@H]4C(=O)N(Cc5ccccc5)C(=O)[C@@H]4[C@](Cc4ccccc4)(C(=O)OC)N23)cc1	8	79µM*	-4%	-4%	·	·
O=C(CSc1ccccn1)N1CCN(c2ccc(Cl)cc2)CC1	-1	-23%	11%	24µM*	?	6%
Cc1ccc(Cl)cc1N1CCN(CC(O)COCc2ccco2)CC1 (stereo unspecified)	-1	7.1µM*	?	6%	11µM*	50µM*
CCn1cc(C(=O)NCCc2ccccc2)c(=O)c2cc(F)c(N3CCN(C)CC3)cc21	-1	-11%	22%	-3%	-26%[59 µM]	2%
CCC(=O)N(Cc1cc(=O)[nH]c2ccccc12)c1ccccc1OC	-1	-22%	-8%	?	-9%	0%
COc1ccc(OC)c(NC(=O)c2cc3cc(C)ccc3n2C)c1	·	8%	57%	·	-1%[59 µM]	1%
Cc1ccc(CCNC(=O)Cn2c(-c3cccs3)cc3ccccc32)cc1	·	-1%	28%	·	-5%[59 µM]	1%
O=C(N/N=C/c1cccc([N+](=O)[O-])c1)c1cccc(Br)c1	-5	-23%	-10%	30µM*	3%	1%
Cc1cc(Nc2ccc(Br)c(C)c2)n2nc(-c3ccco3)nc2n1	·	-23%	19%	·	-10%[59 µM]	-6%
COc1cccc(-c2sc3ccc(OC)cc3c2-c2ccc(OCCN3CCCC3)cc2)c1	17	56µM*	?	-2%	·	·
O=C1[O][Bi][O]c2ccccc21	·	·	·	·	3.2µM*	·

Source: PubChem (National Center for Advancing Translational Sciences (NCATS))
